The target in experiment [1] is Glucocorticoid receptor (Homo sapiens) (UniProt P04150). Nature of the experiment: qHTS assay for small molecule agonists of glucocorticoid receptor signaling (AID 588532; active = well fitted curve in the direction sought with a large enough effect in the signal ratio, with a control signal flat; the % refers to the signal ratio;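 note: 100% = dexamethasone at 0.1 µM and 0% = DMSO only wells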). Particulars: HeLa MMTV-bla, beta-lactamase ratio, agonist, 18 h; stronger effect = higher value; percent of dexamethasone control, DMSO zero. In outline: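 Agonist-mode qHTS: GRE-driven beta-lactamase in HeLa cells exposed 18 h to titrated compounds (up to 92 uM), then CCF4 ratio read after 2 h at RT; Hill-fitted EC50, efficacy relative to 0.1 uM dexamethasone.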
Chain of Glucocorticoid receptor (Homo sapiens) (P04150 whole entry, looked up): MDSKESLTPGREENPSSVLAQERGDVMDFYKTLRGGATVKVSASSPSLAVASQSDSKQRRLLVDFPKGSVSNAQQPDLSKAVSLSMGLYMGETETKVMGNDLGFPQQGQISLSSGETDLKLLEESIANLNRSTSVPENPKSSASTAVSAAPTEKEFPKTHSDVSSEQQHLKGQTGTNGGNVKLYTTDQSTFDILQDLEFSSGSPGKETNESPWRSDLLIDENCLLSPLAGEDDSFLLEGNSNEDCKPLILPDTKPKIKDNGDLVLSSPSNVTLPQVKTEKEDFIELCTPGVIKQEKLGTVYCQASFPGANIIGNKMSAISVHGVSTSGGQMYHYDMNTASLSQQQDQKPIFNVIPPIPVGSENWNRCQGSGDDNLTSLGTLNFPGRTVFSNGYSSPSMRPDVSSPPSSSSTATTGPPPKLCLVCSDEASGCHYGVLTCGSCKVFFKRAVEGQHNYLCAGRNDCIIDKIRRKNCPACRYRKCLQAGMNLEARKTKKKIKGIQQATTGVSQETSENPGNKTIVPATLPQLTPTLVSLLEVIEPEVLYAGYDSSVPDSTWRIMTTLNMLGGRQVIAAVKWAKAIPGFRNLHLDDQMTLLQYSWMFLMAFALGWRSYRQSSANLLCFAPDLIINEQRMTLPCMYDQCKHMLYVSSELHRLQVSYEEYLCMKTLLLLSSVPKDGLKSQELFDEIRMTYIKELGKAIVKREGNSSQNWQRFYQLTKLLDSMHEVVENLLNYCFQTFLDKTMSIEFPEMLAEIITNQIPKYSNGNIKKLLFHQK
For orientation: Quantitative high-throughput screening tests each substance at several concentrations.

The target is the same in experiment [2]. Nature of the experiment: qHTS assay for small molecule antagonists of glucocorticoid receptor signaling (AID 588533; active = well fitted inhibition curve with a large enough effect in the signal ratio, with a control signal flat, not every such curve was filed as active; the % refers to the signal ratio;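 note: cells stimulated with 2 nM dexamethasone as agonist; % is set by controls: 0 for no effect and ±100 for the full control effect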). Particulars: HeLa MMTV-bla, GRE beta-lactamase ratio, antagonist mode, 18 h; series mostly up to 76.8 µM. In outline:
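Antagonist-mode qHTS: compound titrations added to GRE-bla HeLa cells, then dexamethasone 2 nM final; 18 h, 37 C. CCF4 FRET fluorescence normalized to dexamethasone and DMSO; IC50 from Hill fit.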

Experiment [3] can be described thus: qHTS assay for small molecule antagonists of peroxisome proliferator-activated receptor delta signaling (AID 588535; active = well fitted inhibition curve with a large enough effect in the signal ratio, with a control signal flat, not every such curve was filed as active; the % refers to the signal ratio;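 for max response: cells co-treated with a PPAR-delta agonist as stimulator during compound exposure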). Particulars: HEK293T PPARd-UAS-bla, beta-lactamase FRET ratio, 18 h; 460 nm channel. In outline: (§1)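 HEK293T PPAR-delta-UAS-bla cells, 4000/well, 2% charcoal/dextran FBS; 5 h 37 C; cpd titration; 18 h 37 C; CCF4 2 h RT; FI 460/530 nm; Hill fit → IC50, efficacy.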

In experiment [4] the target is Peroxisome proliferator-activated receptor delta (Homo sapiens) (UniProt Q03181). The experiment is described as above. The following applies: HEK293T PPARd-UAS-bla, beta-lactamase FRET ratio, 18 h; series mostly up to 76.7 µM. Put shortly: as §1
Chain of Peroxisome proliferator-activated receptor delta (Homo sapiens) (Q03181 whole entry, looked up): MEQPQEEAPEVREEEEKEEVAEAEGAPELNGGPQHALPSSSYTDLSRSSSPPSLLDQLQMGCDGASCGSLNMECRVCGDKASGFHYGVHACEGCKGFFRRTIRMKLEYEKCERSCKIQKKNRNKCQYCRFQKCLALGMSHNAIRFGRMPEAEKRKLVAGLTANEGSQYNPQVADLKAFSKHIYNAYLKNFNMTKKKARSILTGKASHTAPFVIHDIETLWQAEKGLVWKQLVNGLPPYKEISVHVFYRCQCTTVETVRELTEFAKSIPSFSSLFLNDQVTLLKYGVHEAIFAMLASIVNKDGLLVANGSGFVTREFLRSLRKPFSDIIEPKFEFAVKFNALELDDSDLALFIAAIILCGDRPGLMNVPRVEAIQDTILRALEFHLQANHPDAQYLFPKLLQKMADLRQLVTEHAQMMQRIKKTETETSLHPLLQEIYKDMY
For experiment [5], the target named is Vitamin D3 receptor (Homo sapiens) (UniProt P11473). Nature of the experiment: qHTS assay for small molecule antagonists of vitamin D receptor signaling (AID 588541; calls by dose curve;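 note: receptor activated by calcitriol during compound treatment; % is set by controls: 0 for no effect and ±100 for the full control effect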). The following applies: HEK293T VDR-UAS-bla, beta-lactamase ratio, antagonist mode; series mostly up to 76.7 µM. Put shortly: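 Antagonist-mode beta-lactamase reporter assay: HEK293T VDR-UAS-bla cells were exposed to titrated compound alongside 1-alpha,25-dihydroxyvitamin D3 at 3 nM final for 16 h. Values were normalized to the 50 nM agonist control and DMSO basal, with IC50 and efficacy from Hill equation fits.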
Chain of Vitamin D3 receptor (Homo sapiens) (P11473 whole entry, looked up): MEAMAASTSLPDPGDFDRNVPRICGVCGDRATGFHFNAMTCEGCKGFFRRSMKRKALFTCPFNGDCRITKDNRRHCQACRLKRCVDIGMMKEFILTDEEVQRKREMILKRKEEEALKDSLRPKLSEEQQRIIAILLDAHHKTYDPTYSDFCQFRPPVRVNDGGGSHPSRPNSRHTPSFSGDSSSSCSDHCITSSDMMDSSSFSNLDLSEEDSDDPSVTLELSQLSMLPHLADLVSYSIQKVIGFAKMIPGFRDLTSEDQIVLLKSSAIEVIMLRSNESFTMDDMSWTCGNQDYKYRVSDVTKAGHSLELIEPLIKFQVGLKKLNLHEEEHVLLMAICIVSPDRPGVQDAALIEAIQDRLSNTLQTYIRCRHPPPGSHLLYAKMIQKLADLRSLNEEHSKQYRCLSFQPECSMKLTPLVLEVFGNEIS

The target is the same in experiment [6]. Nature of the experiment: qHTS assay for small molecule agonists of vitamin D receptor signaling (AID 588543; calls by dose curve;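 note: 0% = DMSO basal and 100% = reference agonist control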). The following applies: HEK293T VDR-UAS-bla, beta-lactamase ratio, 16 h; series mostly up to 76.8 µM. Put shortly:
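Measured: β-lactamase reporter activity (CCF4, 405 nm excitation, 460/530 nm emission) in HEK293T VDR-UAS-bla cells after 16 h compound exposure at 37 °C. Normalization against 50 nM 1α,25-dihydroxyvitamin D3 and DMSO; Hill-fit EC50.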

Experiment [7] deals with Thyroid hormone receptor beta (Homo sapiens) (UniProt P10828). As to the kind of experiment: qHTS assay for small molecule agonists of thyroid hormone receptor beta signaling (AID 588545; calls by dose curve). Particulars: TR-UAS-bla GripTite HEK 293, beta-lactamase ratio, agonist mode, 18 h; series mostly up to 76.7 µM. Put shortly:
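Agonist-mode beta-lactamase reporter assay, HEK 293 cells, 2% charcoal/dextran FBS; cells plated 4 hrs, compound 18 hrs at 37 C, CCF4 2 hrs RT. Normalized to 10 nM T3 (100%) and DMSO (0%); Hill fit gives EC50, efficacy.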

Experiment [8] is described as follows: qHTS assay for small molecule antagonists of retinoid X receptor alpha signaling (AID 588546; active = well fitted inhibition curve with a large enough effect in the signal ratio, with a control signal flat, not every such curve was filed as active; the % refers to the signal ratio;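 note: cells stimulated with 9-cis-retinoic acid as agonist; % is set by controls: 0 for no effect and ±100 for the full control effect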). The following applies: HEK293T RXRa-UAS-bla, beta-lactamase ratio, antagonist mode; measured here: W530 green channel, cytotoxicity proxy. Put shortly:
(§2)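 Beta-lactamase reporter inhibition, read as CCF4 fluorescence ratio (ex 405, em 460/530 nm) after 2 h at RT. HEK293T UAS-bla cells, 2500/well, were stimulated with 9-cis-RA at 500 or 100 nM final alongside test compound for 18 h at 37 C.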

For experiment [9], the target named is Retinoic acid receptor RXR-alpha (Homo sapiens) (UniProt P19793). The description is as above. The following applies: HEK293T RXRa-UAS-bla, beta-lactamase ratio, antagonist mode. Put shortly:
as §2

Experiment [10] is described as follows: qHTS assay for small molecule activators of the p53 signaling pathway (AID 651743; active = well fitted activation curve with a large enough effect in the signal ratio, not every such curve was filed as active; the % refers to the signal ratio; note: % of control where 0% means no effect). Particulars: HCT-116 p53RE-bla, beta-lactamase FRET ratio, 16 h; activation: stronger effect = higher value. In outline:
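Read-out is fluorescence intensity from the LiveBLAzer B/G FRET substrate, added for 2 hours at room temperature after HCT-116 p53RE-bla cells had been incubated with compounds for 16 hours at 37 C.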

Experiment [11] is described as follows: qHTS assay for small molecule activators of the nuclear factor-kappa B (NF-kB) signaling pathway (AID 651749; active = well fitted activation curve with a large enough effect in the signal ratio; the % refers to the signal ratio; note: % of control where 0% means no effect). Particulars: NF-kB-bla ME-180 cells, beta-lactamase FRET ratio, 16 h; activation: stronger effect = higher value. In outline: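 Readout: beta-lactamase reporter driven by an NF-kB response element, detected fluorescently as loss of FRET. Cells were the ME-180 line, treated 16 hr at 37C with pin-transferred compound.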

Experiment [12] addresses Peroxisome proliferator-activated receptor alpha (Homo sapiens) (UniProt Q07869). As to the kind of experiment: qHTS assay for small molecule agonists of the peroxisome proliferator-activated receptor alpha (PPARalpha) signaling pathway (AID 651778). For max response: % of control where 0% means no effect. Note: potency is the fitted concentration of half-maximal effect. Particulars: PathHunter PPARalpha complementation, chemiluminescence, 6 h; max response: stronger effect = higher value. Put shortly:
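Chemiluminescence from complemented enzyme reported PPARalpha activation in cells after 6 hr of compound treatment at 37 C. The detection reagent was incubated for 60 min at room temperature, and compounds were scored as agonists.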

Experiment [13] can be described thus: qHTS assay for small molecule agonists of the antioxidant response element (ARE) signaling pathway measured by Nrf2-dependant transcriptional activity (AID 720636; active = well fitted curve in the direction sought with a large enough effect in the repeat runs; an effect the other way counts as inactive or inconclusive; note: % of control where 0% means no effect). Particulars: ARE-luc HepG2, Nrf2 luciferase reporter, 16 h; series mostly up to 92.4 µM. Put shortly: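 ONE-Glo luminescence, read 30 min after reagent addition at room temperature, reflected ARE reporter activity in HepG2 cells that had been incubated with compound for 16 hr at 37 C in 1% dialyzed FBS.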

A short description of experiment [14]: qHTS assay for small molecule agonists of the antioxidant response element (ARE) signaling pathway measured by Nrf2-dependant transcriptional activity - cell viability counter screen (AID 720653; active = well fitted curve in the direction sought with a large enough effect in the repeat runs; an effect the other way counts as inactive or inconclusive; note: % is set by controls: 0 for no effect and ±100 for the full control effect). The following applies: ARE-bla HepG2 viability, CellTiter-Glo ATP luminescence, 16 h; max response: stronger effect = lower value. In outline:
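Cytotoxicity counter screen: intracellular ATP quantified by CellTiter-Glo luminescence in the same ARE-bla HepG2 plates, after 16 h compound exposure and a 2 h beta-lactamase substrate step.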

A short description of experiment [15]: qHTS assay for cell viability of HEK293 cells (AID 743288). Note: % is set by controls: 0 for no effect and ±100 for the full control effect; nearly all actives have a fitted effect of over 50% in size. The following applies: ATP luminescence (CellTiter-Glo), 18 h; max response: stronger effect = lower value. In outline: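 Luminescent ATP quantitation served as the viability read-out. Cells (parental HEK293, 2,000/well) received compounds after at least 5 h at 37 C and were exposed for 18 h before a 30 min room-temperature reagent step.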

The nature of experiment [16]: qHTS assay for cell viability of the p53RE-bla HCT-116 cell line (AID 743292). Note: % is set by controls: 0 for no effect and ±100 for the full control effect; nearly all actives have a fitted effect of over 55% in size. The following applies: p53RE-bla HCT-116 viability, ATP luminescence, 16 h; series mostly up to 95 µM. In outline:
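After plating at 4,000 cells per well and a 5 h rest at 37 C, HCT-116 cells carrying p53RE-bla received test chemicals in DMSO. Sixteen hours later at 37 C, CellTiter-Glo was added and luminescence recorded following 30 min at room temperature.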

Experiment [17] deals with Nuclear receptor subfamily 1 group I member 2 (Rattus norvegicus) (UniProt Q9R1A7). Nature of the experiment: qHTS assay for small molecule activators of the rat pregnane X receptor (rPXR) signaling pathway (AID 651751; call rule not given here; note: 0% is about no effect). The following applies: rPXR reporter cells, luciferase (One-Glo), 24 h.
Chain of Nuclear receptor subfamily 1 group I member 2 (Rattus norvegicus) (Q9R1A7 whole entry, looked up): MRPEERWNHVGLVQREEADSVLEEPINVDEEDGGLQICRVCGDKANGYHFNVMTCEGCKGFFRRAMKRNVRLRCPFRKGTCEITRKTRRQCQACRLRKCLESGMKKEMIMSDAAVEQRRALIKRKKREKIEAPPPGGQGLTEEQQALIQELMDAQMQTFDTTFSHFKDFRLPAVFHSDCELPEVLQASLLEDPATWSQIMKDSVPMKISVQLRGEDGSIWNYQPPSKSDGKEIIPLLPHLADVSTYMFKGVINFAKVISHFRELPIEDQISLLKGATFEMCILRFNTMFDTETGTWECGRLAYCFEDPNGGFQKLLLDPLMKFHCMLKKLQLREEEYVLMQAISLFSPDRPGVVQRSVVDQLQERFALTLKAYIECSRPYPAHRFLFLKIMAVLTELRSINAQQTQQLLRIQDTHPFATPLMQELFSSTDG
Experiment [18] in a line: qHTS assay for small molecule activators of the human pregnane X receptor (PXR) signaling pathway (AID 720659; call rule not given here; note: 0% is about no effect). Particulars: DPX-2 HepG2 CYP3A4-luciferase, 24 h; series mostly up to 92.3 µM.
Experiment [19] deals with Retinoic acid receptor RXR-alpha (Homo sapiens) (UniProt P19793). Nature of the experiment: qHTS assay for small molecule agonists of retinoid X receptor alpha signaling (AID 588544; calls by dose curve; note: potency is the fitted concentration of half-maximal effect;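 for activation: 0% = DMSO basal wells and 100% = reference agonist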). The following applies: HEK293T RXRa-UAS-bla, beta-lactamase reporter, 18 h; series mostly up to 76.7 µM.
Chain of Retinoic acid receptor RXR-alpha (Homo sapiens) (P19793 whole entry, looked up): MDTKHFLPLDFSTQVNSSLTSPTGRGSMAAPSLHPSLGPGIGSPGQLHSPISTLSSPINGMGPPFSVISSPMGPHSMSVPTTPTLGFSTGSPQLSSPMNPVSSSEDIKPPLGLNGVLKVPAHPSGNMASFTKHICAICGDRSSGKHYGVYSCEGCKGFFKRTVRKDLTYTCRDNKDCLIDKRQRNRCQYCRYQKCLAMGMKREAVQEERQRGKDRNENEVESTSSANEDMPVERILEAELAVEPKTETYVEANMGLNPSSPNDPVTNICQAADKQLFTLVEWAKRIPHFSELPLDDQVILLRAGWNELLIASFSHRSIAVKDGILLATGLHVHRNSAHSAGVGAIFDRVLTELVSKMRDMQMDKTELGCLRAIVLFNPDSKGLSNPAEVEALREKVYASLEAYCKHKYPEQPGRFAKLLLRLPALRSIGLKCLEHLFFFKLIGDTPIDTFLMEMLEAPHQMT
The nature of experiment [20]: qHTS assay for environmental chemicals that activate the Aryl hydrocarbon Receptor (AhR) signaling pathway (AID 651777). Note: % of control where 0% means no effect; nearly all actives have a fitted effect of over 15% in size. The following applies: 1A2-DRE human hepatoma cells, luciferase, 24 h; activation: stronger effect = higher value. In outline:
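Following a 24 hr incubation with test chemicals at 37 C and 5% CO2, 1A2-DRE human hepatoma cells received One-Glo reagent; after 30 min at room temperature, luciferase output reflected CYP1A2 induction via AhR.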

SMILES strings stand for the structures. Results filed as inconclusive are left out. The source made the active and inactive calls. Unless noted, calls come from the whole dose curve; as a rule, active = well fitted curve in the direction sought with a large enough effect; inconclusive = small, poorly fitted or top-dose-only effect, or another doubt; inactive = no such curve, though single readings can be large; an effect the other way counts as inactive or inconclusive.

Chain of Thyroid hormone receptor beta (Homo sapiens) (P10828 whole entry, looked up): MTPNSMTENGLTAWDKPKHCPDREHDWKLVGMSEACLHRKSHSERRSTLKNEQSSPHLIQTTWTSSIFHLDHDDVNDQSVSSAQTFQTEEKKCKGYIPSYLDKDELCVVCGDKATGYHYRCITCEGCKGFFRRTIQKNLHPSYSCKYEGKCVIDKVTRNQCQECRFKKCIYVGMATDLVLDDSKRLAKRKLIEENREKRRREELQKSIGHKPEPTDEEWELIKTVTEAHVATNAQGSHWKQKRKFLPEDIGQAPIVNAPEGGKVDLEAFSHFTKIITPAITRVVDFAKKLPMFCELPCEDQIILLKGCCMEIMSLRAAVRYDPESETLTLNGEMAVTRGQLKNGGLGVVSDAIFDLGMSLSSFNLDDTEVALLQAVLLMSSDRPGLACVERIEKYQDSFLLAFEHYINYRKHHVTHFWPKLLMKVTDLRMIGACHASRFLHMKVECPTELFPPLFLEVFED
Chain of Peroxisome proliferator-activated receptor alpha (Homo sapiens) (Q07869 whole entry, looked up): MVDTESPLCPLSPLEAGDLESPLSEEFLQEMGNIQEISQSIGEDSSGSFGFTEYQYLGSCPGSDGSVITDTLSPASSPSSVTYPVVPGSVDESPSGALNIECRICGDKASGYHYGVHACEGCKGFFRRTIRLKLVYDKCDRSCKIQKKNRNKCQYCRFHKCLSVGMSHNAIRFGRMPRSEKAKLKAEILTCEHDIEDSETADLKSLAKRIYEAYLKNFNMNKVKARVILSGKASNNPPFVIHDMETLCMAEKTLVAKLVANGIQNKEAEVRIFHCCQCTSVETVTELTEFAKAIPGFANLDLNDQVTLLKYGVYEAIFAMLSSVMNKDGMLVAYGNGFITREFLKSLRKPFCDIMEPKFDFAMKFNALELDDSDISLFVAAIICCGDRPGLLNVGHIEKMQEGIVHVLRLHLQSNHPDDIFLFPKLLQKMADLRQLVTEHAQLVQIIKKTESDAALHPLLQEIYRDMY

Regarding `C1=C/CC/C=C/CC/C=C/CC/1`, the results for the activation in experiment [1], in [10] and in experiment [11] were 2.01% (inactive), -6.28% (inactive) and 0.104% (inactive), respectively. Moreover, the Potency entry in experiment [2], in [4], in [5], in experiment [7], in experiment [13] and in [16] was “inactive” throughout. In addition, the max response in experiment [3] is 18.8%; in [8] it was 5.63%; in experiment [9], -14.4% (inactive); in experiment [12] it was 0.0417% (inactive); in [14], -8.56% (inactive); in experiment [15] it was -8.62% (inactive). Further, the max response in [17] was 13.1% (inactive). Besides, the outcome in experiment [6] and in [18] was inactive.
As to `O=C(O)C1(C(=O)Nc2ccc(Cl)cc2Cl)CC1`, the Potency entry in experiment [5], in experiment [7] and in [16] was “inactive” throughout. Besides, the result in [6] and in experiment [18] was inactive. The max response is 8.82% in experiment [8]; 9.68% (inactive) in experiment [9]; 0.116% (inactive) in [12]; -1.63% (inactive) in [14]; -9.45% (inactive) in [15]. For the same compound, the activation in experiment [11] is -1.09% (inactive).
For `CCCCCCC(O)CCCCCCCCCCC(=O)O` (stereo not drawn), the activation in [1] was -3.25% (inactive). The max response was 31.3% in experiment [3], -0.036% (inactive) in experiment [14], -10.3% (inactive) in experiment [15] and 0.495% (inactive) in experiment [17]. Moreover, the Potency entry in experiment [4], in experiment [5], in experiment [19], in [7], in experiment [13] and in [16] was “inactive” throughout. In experiment [12], the Potency was 31.6 µM (active). Besides, in experiment [18], the outcome was inactive.
Take `Nc1cc(Cl)c(O)c(Cl)c1`: the activation was 16.9% (inactive) in experiment [1], -2.82% (inactive) in [10], -1.35% (inactive) in experiment [11] and 0.138% (inactive) in [20]. Moreover, the Potency result in experiment [2], in [7] and in experiment [16] was “inactive” in each case. In addition, the outcome in experiment [6] and in experiment [18] was inactive. Further, the max response in experiment [14] was -17.9% (inactive); in experiment [15], -19.5% (inactive); in [17], 0.356% (inactive).
Turning to `CC(=O)c1c(C)c([N+](=O)[O-])c(C(C)(C)C)c([N+](=O)[O-])c1C`, the activation in [1] was 3.65% (inactive); in experiment [10], 6.99% (inactive); in experiment [11], -2.72% (inactive); in experiment [20] it was 0.439% (inactive). For the same compound, the Potency result in experiment [2], in [4], in experiment [5], in experiment [7], in [13] and in experiment [16] was “inactive” in each case. The max response in [3] was -16.8%; in [8], -24%; in experiment [9], -4.43% (inactive); in experiment [12], 8.73% (inactive); in experiment [14], -1.24% (inactive); in [15], -8.24% (inactive). The outcome in experiment [6] was inactive. Also, the Potency in experiment [19] is 28.2 µM (active).
On to `CCCCC(CC)COC(=O)c1ccc(C(=O)OCC(CC)CCCC)cc1` (stereo not drawn), for which the max response in [3] was -1.09%; in [8], -7.23%; in [9], 5.51% (inactive); in experiment [12] it was -1.72% (inactive); in experiment [14], -17% (inactive); in experiment [15], -13.5% (inactive). For the same compound, the max response in experiment [17] was -0.0794% (inactive). The Potency result in experiment [4], in experiment [19], in experiment [7], in [13] and in experiment [16] was “inactive” in each case. The activation in experiment [10] was 0.101% (inactive); in experiment [20], -2.7% (inactive). Also, in experiment [18], the call was inactive.
With `CCCC/C=C\CCCCCCCCCC=O`, the max response in [3] is -21.9%; in [8], -13.9%; in [9] it was 6.53% (inactive); in experiment [12], 7.85% (inactive); in [14], -12.8% (inactive); in experiment [15] it was 3.95% (inactive). In experiment [17], the max response was 4.56% (inactive). For the same compound, the Potency entry in [4], in experiment [5], in [7] and in experiment [13] was “inactive” in each case. Moreover, the result in experiment [6] and in experiment [18] was inactive. Besides, the activation in experiment [10] was 0.222% (inactive); in experiment [11], -0.297% (inactive); in experiment [20], 1.27% (inactive).
